# In the supplement of paper PMC10037445:
# Whole data set: some 2,900 compounds, median “NF-kB SEAP reporter activity, fold change vs agonist alone” near 0.99, cut for the highest 2% near 2.6. Only a selection was taken, and the highest values are over-represented in it overall.
# Columns and labels:
# [1] = system: RAW-Dual; assay: NF-kB SEAP reporter activity, fold change vs agonist alone; cytotoxicity flag (confluency mask): not cytotoxic; higher = enhanced NF-kB activity
# Method in brief: (§1)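 Supernatant from RAW-Dual macrophages was read after 20 hours for IRF by QuantiLuc luminescence and for NF-κB by QuantiBlue absorbance at 620 nm. The cells (50,000 cells/well in DMEM, 384-well plates, 37 °C, 5% CO2) had received 50 nL of library stock by pin tool and, 1 h later, a PRR agonist. Reporter activity is expressed relative to agonist-alone wells as fold change, and wells were flagged cytotoxic if IncuCyte confluency was under 70% of agonist controls in both mask sets.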
# [2] = system: RAW-Dual; assay: NF-kB SEAP reporter activity, fold change vs agonist alone; higher = enhanced NF-kB activity
# Method in brief: as §1
# [3] = system: RAW-Dual; assay: NF-kB SEAP reporter activity, fold change vs agonist alone; cytotoxicity flag (confluency mask): cytotoxic (confluency <70% of control); higher = enhanced NF-kB activity
# Method in brief: as §1
# [4] = agonist: ODN 1826 (TLR9) 0.5 ug/mL
# [5] = agonist: Pam2CSK4 (TLR2/6) 0.1 ug/mL
# [6] = agonist: Pam3CSK4 (TLR2/1) 0.1 ug/mL
# [7] = library stock concentration (final ~1000-fold dilution): 10 mM, cytotoxicity flag (confluency mask): not cytotoxic, agonist: Imiquimod (TLR7) […]
# [8] = library stock concentration (final ~1000-fold dilution): 10 mM, cytotoxicity flag (confluency mask): not cytotoxic, agonist: MPLA (TLR4) […]
# [9] = library stock concentration (final ~1000-fold dilution): 10 mM, cytotoxicity flag (confluency mask): cytotoxic (confluency <70% of control), agonist: Imiquimod (TLR7) […]
# [10] = library stock concentration (final ~1000-fold dilution): 10 mM, cytotoxicity flag (confluency mask): cytotoxic (confluency <70% of control), agonist: MPLA (TLR4) […]
smiles,measurement,setting,value
O=c1c(-c2ccc(O)cc2)coc2cc(OC3OC(CO)C(O)C(O)C3O)ccc12 (stereo not drawn) (library stock concentration (final ~1000-fold dilution): 10 mM),NF-kB SEAP reporter activity,[1]; agonist: LPS (TLR4) 0.1 ug/mL,1.62
same,NF-kB SEAP reporter activity,[1]; [4],1.17
same,NF-kB SEAP reporter activity,[1]; [5],1.25
same,NF-kB SEAP reporter activity,[1]; [6],1.38
O=c1c(-c2ccc(O)cc2)coc2cc(OC3OC(CO)C(O)C(O)C3O)ccc12 (stereo not drawn),NF-kB SEAP reporter activity,[2]; [7],1.08
same,NF-kB SEAP reporter activity,[2]; [8],1.08
CN(CC(=O)N(Cc1ccc(C2CCCCC2)cc1)c1ccc(C(=O)NO)cc1)S(=O)(=O)c1c(F)c(F)c(F)c(F)c1F,NF-kB SEAP reporter activity,[2]; [7],1.3
same,NF-kB SEAP reporter activity,[2]; [8],1.02
CN(CC(=O)N(Cc1ccc(C2CCCCC2)cc1)c1ccc(C(=O)NO)cc1)S(=O)(=O)c1c(F)c(F)c(F)c(F)c1F (library stock concentration (final ~1000-fold dilution): 10 mM),NF-kB SEAP reporter activity,[1]; agonist: LPS (TLR4) 0.1 ug/mL,0.324
same,NF-kB SEAP reporter activity,[1]; [4],1.53
same,NF-kB SEAP reporter activity,[1]; [5],0.374
same,NF-kB SEAP reporter activity,[1]; [6],0.284
CS(=O)(=O)c1ccc(-c2cnc(N)c(C(=O)Nc3ccccc3)n2)cc1,NF-kB SEAP reporter activity,[2]; [7],1.45
same,NF-kB SEAP reporter activity,[2]; [8],2.21
CS(=O)(=O)c1ccc(-c2cnc(N)c(C(=O)Nc3ccccc3)n2)cc1 (library stock concentration (final ~1000-fold dilution): 10 mM),NF-kB SEAP reporter activity,[1]; agonist: LPS (TLR4) 0.1 ug/mL,4.61
same,NF-kB SEAP reporter activity,[1]; [4],0.67
same,NF-kB SEAP reporter activity,[1]; [5],1.02
same,NF-kB SEAP reporter activity,[1]; [6],1.48
CN1CCN(S(=O)(=O)c2ccc(-c3cnc(N)c(C(=O)Nc4cccnc4)n3)cc2)CC1 (library stock concentration (final ~1000-fold dilution): 10 mM),NF-kB SEAP reporter activity,[1]; agonist: LPS (TLR4) 0.1 ug/mL,4.28
same,NF-kB SEAP reporter activity,[1]; [4],2.61
same,NF-kB SEAP reporter activity,[1]; [5],1.11
same,NF-kB SEAP reporter activity,[1]; [6],2.07
CNCc1ccc(-c2cc(-c3nc(-c4ccc(S(=O)(=O)C(C)C)cc4)cnc3N)on2)cc1 (library stock concentration (final ~1000-fold dilution): 10 mM),NF-kB SEAP reporter activity,[1]; agonist: LPS (TLR4) 0.1 ug/mL,1.06
same,NF-kB SEAP reporter activity,[1]; [4],0.943
same,NF-kB SEAP reporter activity,[1]; [5],0.871
same,NF-kB SEAP reporter activity,[1]; [6],1.05
CS(=O)(=O)O.Cc1ccc(NC(=O)c2ccc(CN3CCN(C)CC3)cc2)cc1Nc1nccc(-c2cccnc2)n1 (library stock concentration (final ~1000-fold dilution): 10 mM),NF-kB SEAP reporter activity,[3]; agonist: LPS (TLR4) 0.1 ug/mL,1.29
same,NF-kB SEAP reporter activity,[3]; [4],0.201
same,NF-kB SEAP reporter activity,[3]; [5],1.13
same,NF-kB SEAP reporter activity,[3]; [6],1.25
CS(=O)(=O)c1ccc(C(=O)Nc2ccc(Cl)c(-c3ccccn3)c2)c(Cl)c1 (library stock concentration (final ~1000-fold dilution): 10 mM),NF-kB SEAP reporter activity,[1]; agonist: LPS (TLR4) 0.1 ug/mL,1.19
same,NF-kB SEAP reporter activity,[1]; [4],1.4
same,NF-kB SEAP reporter activity,[1]; [5],0.898
same,NF-kB SEAP reporter activity,[1]; [6],1.01
CS(=O)(=O)O.Cc1ccc(NC(=O)c2ccc(CN3CCN(C)CC3)cc2)cc1Nc1nccc(-c2cccnc2)n1,NF-kB SEAP reporter activity,[2]; [9],1.24
same,NF-kB SEAP reporter activity,[2]; [10],1.46
CS(=O)(=O)c1ccc(C(=O)Nc2ccc(Cl)c(-c3ccccn3)c2)c(Cl)c1,NF-kB SEAP reporter activity,[2]; [7],1.07
same,NF-kB SEAP reporter activity,[2]; [8],0.945
CNCc1ccc(-c2cc(-c3nc(-c4ccc(S(=O)(=O)C(C)C)cc4)cnc3N)on2)cc1,NF-kB SEAP reporter activity,[2]; [7],0.858
same,NF-kB SEAP reporter activity,[2]; [8],0.98
CC(C)(C)c1ccc(S(=O)(=O)NCc2ccc(C(=O)Nc3cccnc3)cc2)cc1 (library stock concentration (final ~1000-fold dilution): 10 mM),NF-kB SEAP reporter activity,[1]; agonist: LPS (TLR4) 0.1 ug/mL,0.67
same,NF-kB SEAP reporter activity,[1]; [4],1.1
same,NF-kB SEAP reporter activity,[1]; [5],0.834
same,NF-kB SEAP reporter activity,[1]; [6],0.706
CC(C)(C)c1ccc(S(=O)(=O)NCc2ccc(C(=O)Nc3cccnc3)cc2)cc1,NF-kB SEAP reporter activity,[2]; [7],0.865
same,NF-kB SEAP reporter activity,[2]; [8],0.908
CN1CCN(S(=O)(=O)c2ccc(-c3cnc(N)c(C(=O)Nc4cccnc4)n3)cc2)CC1,NF-kB SEAP reporter activity,[2]; [7],1.5
same,NF-kB SEAP reporter activity,[2]; [8],2.5
CC/C=C\C/C=C\C/C=C\C/C=C\C/C=C\C/C=C\CCC(=O)NCCNC(=O)c1ccccc1O,NF-kB SEAP reporter activity,[2]; [9],0.248
same,NF-kB SEAP reporter activity,[2]; [10],1.54
CC/C=C\C/C=C\C/C=C\C/C=C\C/C=C\C/C=C\CCC(=O)NCCNC(=O)c1ccccc1O (library stock concentration (final ~1000-fold dilution): 10 mM),NF-kB SEAP reporter activity,[3]; agonist: LPS (TLR4) 0.1 ug/mL,0.318
same,NF-kB SEAP reporter activity,[3]; [4],0.298
same,NF-kB SEAP reporter activity,[3]; [5],0.133
same,NF-kB SEAP reporter activity,[3]; [6],0.184
C=CC(=O)N1CC(N2CCN(C(=O)CNc3cc(C4(C)CC4)c(Cl)cc3O)CC2)C1 (library stock concentration (final ~1000-fold dilution): 10 mM),NF-kB SEAP reporter activity,[1]; agonist: LPS (TLR4) 0.1 ug/mL,0.418
same,NF-kB SEAP reporter activity,[1]; [4],0.542
same,NF-kB SEAP reporter activity,[1]; [5],0.537
same,NF-kB SEAP reporter activity,[1]; [6],0.448
C=CC(=O)N1CC(N2CCN(C(=O)CNc3cc(C4(C)CC4)c(Cl)cc3O)CC2)C1,NF-kB SEAP reporter activity,[2]; [7],0.915
same,NF-kB SEAP reporter activity,[2]; [8],0.645
Cl.N=C(N)NC(=O)c1nc(Cl)c(N)nc1N.O.O,NF-kB SEAP reporter activity,"[2]; library stock concentration (final ~1000-fold dilution): 10 mM water, cytotoxicity flag (confluency mask): not cytotoxic, agonist: Imiquimod (TLR7) […]",0.827
same,NF-kB SEAP reporter activity,"[2]; library stock concentration (final ~1000-fold dilution): 10 mM water, cytotoxicity flag (confluency mask): not cytotoxic, agonist: MPLA (TLR4) […]",1.01
Cl.N=C(N)NC(=O)c1nc(Cl)c(N)nc1N.O.O (library stock concentration (final ~1000-fold dilution): 10 mM water),NF-kB SEAP reporter activity,[1]; agonist: LPS (TLR4) 0.1 ug/mL,1.07
same,NF-kB SEAP reporter activity,[1]; [4],1.09
same,NF-kB SEAP reporter activity,[1]; [5],0.993
same,NF-kB SEAP reporter activity,[1]; [6],0.984
CC(C)(C)c1cc(C(=O)/C(C#N)=N/Nc2cccc(Cl)c2)no1 (library stock concentration (final ~1000-fold dilution): 10 mM),NF-kB SEAP reporter activity,[1]; agonist: LPS (TLR4) 0.1 ug/mL,4.18
same,NF-kB SEAP reporter activity,[1]; [4],1.16
same,NF-kB SEAP reporter activity,[1]; [5],0.423
same,NF-kB SEAP reporter activity,[1]; [6],0.673
CC(C)(C)c1cc(C(=O)/C(C#N)=N/Nc2cccc(Cl)c2)no1,NF-kB SEAP reporter activity,[2]; [7],1.11
same,NF-kB SEAP reporter activity,[2]; [8],1.91
Cn1nc(C(C)(C)C)cc1C(=O)NC(Cc1cccc(Cl)c1)C(=O)NCC#N (stereo not drawn),NF-kB SEAP reporter activity,[2]; [7],0.765
same,NF-kB SEAP reporter activity,[2]; [8],1.05
Cn1nc(C(C)(C)C)cc1C(=O)NC(Cc1cccc(Cl)c1)C(=O)NCC#N (stereo not drawn) (library stock concentration (final ~1000-fold dilution): 10 mM),NF-kB SEAP reporter activity,[1]; agonist: LPS (TLR4) 0.1 ug/mL,1.13
same,NF-kB SEAP reporter activity,[1]; [4],1.14
same,NF-kB SEAP reporter activity,[1]; [5],0.947
same,NF-kB SEAP reporter activity,[1]; [6],0.992
